The list is not random: actives were taken first. Their share in the collection is about 9.5%.
Pf growth 48h: P. falciparum growth inhibition at 48 hours (one generation); P. falciparum luciferase growth in erythrocytes, 48 h; Potency, µM (top dose mostly 28.7 µM), for the others: top-dose activity change, negative = inhibition, usual class: inhibitors; hit rate 5.9% among 310,000; AID 504832; also: % is scaled to controls: 0 for no effect and ±100 for the full control effect
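Erythrocytes infected with P. falciparum carrying an integrated firefly luciferase reporter (2% hematocrit, 0.1% parasitemia final) were exposed to compounds in RPMI 1640 with 0.5% Albumax at 37 C, 5% CO2. Growth inhibition was scored as reduced luminescence.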
Pf growth 96h: inhibits malaria parasite growth, 96 h; Potency, µM (highest dose often 28.7 µM), without a hit: at the highest dose activity change, negative = inhibition, actives largely listed as inhibitors; P. falciparum luciferase reporter growth, 96 h; hit rate 6.9% among 320,000; also: % is scaled to controls: 0 for no effect and ±100 for the full control effect
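96 h incubation, 37 C, 5% CO2, of luciferase-reporter P. falciparum-infected RBCs (2% hematocrit, 0.05% parasitemia final) with test compounds; endpoint luminescence.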
SARS PLP yeast: blocks SARS-CoV papain-like protease in a yeast assay; S. cerevisiae expressing SARS-CoV PLpro, growth rescue; Potency, µM (titrated, usually from 32.9 µM), inactives show at the top dose activity, positive = growth rescue, usual class: activators; hit rate 0.19% among 330,000; calls by dose curve; also: 0% is about no effect; nearly all actives have a fitted effect of over 55% in size
RE007 growth inh: less growth of the S. pombe RE007 Vpr strain; S. pombe RE007 Vpr strain, BacTiter-Glo ATP luminescence, 24 h; Potency, µM (highest dose often 92.2 µM), inactives show at the top dose activity change, negative = less growth, most hits filed as inhibitors; hit rate 0.21% among 360,000; active = well fitted falling curve with a large enough effect; inconclusive = small, poorly fitted or top-dose-only effect; inactive = no such curve, though single readings can be large or run the other way; also: % is scaled to controls: 0 for no effect and ±100 for the full control effect; nearly all actives have a fitted effect of over 50% in size
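Fission yeast strain RE007, carrying one chromosomally integrated HIV-1 vpr copy, was seeded at OD 0.01 in PMG+AL medium with 23 nL pinned compound. After 24 h at 30 °C and 99% humidity, viability was read by BacTiter-Glo luminescence.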
NS1 function inh: blocks influenza NS1 protein function | Potency, µM (highest dose often 46.1 µM), for the others: at the highest dose activity, positive = more growth | hit rate 0.4% among 270,000; calls by dose curve; also: actives are rising curves; nearly all actives have a fitted effect of over 50% in size
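A cell-based growth assay was used: compounds that relieve NS1-induced slow growth of budding yeast raise OD600. Assay medium was yeast nitrogen base with ammonium sulphate and -URA supplement, pH 6.0, with 2% galactose.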
Numbers without * were called inactive; [ ] = another dose, or the depositor's remark. Unless noted, calls follow the shape of the dose curve; as a rule, active = well fitted inhibition curve with a large enough effect; inconclusive = small, poorly fitted or top-dose-only effect, or another doubt; inactive = no such curve, though single readings can be large or run the other way. Potency is read from the fitted curve at half-maximal effect.

How did CC(=O)SCC(=O)N=c1sc2cc(F)ccc2n1C do in these assays?
Pf growth 48h: -5%; Pf growth 96h: 33%; RE007 growth inh: 3%; NS1 function inh: 2%

What do the screens show for `Cc1ccc(C2c3[nH]c4ccccc4c3C[C@H]3C(=O)N(c4ccccc4C(=O)N4CCC(C(=O)O)CC4)C(=O)N23)cc1` (stereo not given in full)?
Pf growth 48h: 12µM*; Pf growth 96h: 5.9µM*; SARS PLP yeast: -5%; RE007 growth inh: -6%; NS1 function inh: 3%

What do the screens show for `Cc1ccn2cc(-c3cccc(NS(C)(=O)=O)c3)nc2c1`?
Pf growth 48h: 142%; Pf growth 96h: 38%; SARS PLP yeast: 1%; RE007 growth inh: -14%; NS1 function inh: 2%

Results for CC(C)(C)OC(=O)N1CCC(NC(=O)c2[nH]cnc2C(=O)Nc2cccc(Cl)c2)CC1 ?
Pf growth 48h: inconclusive; Pf growth 96h: inconclusive; SARS PLP yeast: -1%; RE007 growth inh: -6%

Results for Cc1ccc(-c2oc3ncnc(N)c3c2-c2ccc(C)cc2)cc1 ?
Pf growth 48h: 7.4µM*; Pf growth 96h: 10%; SARS PLP yeast: 24%; RE007 growth inh: 20%; NS1 function inh: 3%

What do the screens show for `Cc1ccc(C(=O)Nc2ccc(S(=O)(=O)NC3=NCCCCC3)cc2)cc1S(=O)(=O)N1CCOCC1`?
Pf growth 48h: 2.3µM*; Pf growth 96h: 13µM*; SARS PLP yeast: 6%; RE007 growth inh: 7%

How did O=C(Nc1cccc2cccnc12)[C@@H]1[C@@H](C(=O)O)[C@H]2CC[C@@H]1O2 do in these assays?
NS1 function inh: 0%

How did CCCCn1nc(C(=O)NCc2ccccc2CN2CCCC2)c2ccccc2c1=O do in these assays?
Pf growth 48h: 9.3µM*; Pf growth 96h: 7.4µM*; SARS PLP yeast: 1%; RE007 growth inh: 5%

What do the screens show for `O=C(O)c1cc(/C=C/c2ccc(N3CCOCC3)cc2)nc2ccccc12`?
Pf growth 48h: 192%; Pf growth 96h: 70%; SARS PLP yeast: -9%; RE007 growth inh: 16µM*; NS1 function inh: 11%

How did Cc1ccc(S(=O)(=O)N/N=C\c2ccc([N+](=O)[O-])o2)cc1 do in these assays?
Pf growth 48h: 4%; Pf growth 96h: 5%; SARS PLP yeast: -29%; RE007 growth inh: inconclusive; NS1 function inh: -11%

How did O=S1(=O)CCOCCCN1Cc1ccccc1Br do in these assays?
Pf growth 48h: 9%; Pf growth 96h: -14%; SARS PLP yeast: -2%; RE007 growth inh: -7%; NS1 function inh: 11%

How did CC(=O)Nc1ccc(N=Nc2ccccc2)cc1[N+](=O)[O-] do in these assays?
RE007 growth inh: 4%

What do the screens show for `COc1cccc(/C=C2/Oc3ccccc3N(CC(=O)NCC3CCCO3)C2=O)c1` (stereo not given)?
Pf growth 48h: inconclusive; Pf growth 96h: -21%; SARS PLP yeast: 6%; RE007 growth inh: -8%; NS1 function inh: 0%

Results for Cc1cccc(/C(N)=N/OC(=O)c2ccc3c(c2)OCO3)c1 ?
Pf growth 48h: -58%; Pf growth 96h: inconclusive; SARS PLP yeast: -115%; RE007 growth inh: 35µM*; NS1 function inh: -18%

How did FC(F)Oc1ccc(NC(=S)NC23CC4CC(CC(C4)C2)C3)cc1 do in these assays?
Pf growth 48h: 4.1µM*; Pf growth 96h: 4.1µM*; SARS PLP yeast: inconclusive; RE007 growth inh: 13%; NS1 function inh: 12%

How did O=C(CSc1nnc(COc2ccc(F)cc2)o1)N1c2ccccc2CCc2ccccc21 do in these assays?
Pf growth 48h: 4.1µM*; Pf growth 96h: inconclusive; SARS PLP yeast: -7%; RE007 growth inh: 0%; NS1 function inh: inconclusive

How did Cc1cccc(C)c1NC(=O)Cn1c(CN2CCCCC2)nc2ccccc2c1=O do in these assays?
Pf growth 48h: 15µM*; Pf growth 96h: 131%; SARS PLP yeast: 8%; RE007 growth inh: 1%; NS1 function inh: -7%

How did COCCNC(=O)c1cn(C)c(=O)c2cc(OC)c(OC)cc12 do in these assays?
Pf growth 48h: 13%; Pf growth 96h: 8.3µM*; SARS PLP yeast: 11%; RE007 growth inh: 14%; NS1 function inh: -3%

Results for CC(=O)O[C@]1(C(C)=O)CC[C@H]2[C@@H]3C=CC4=CC(=O)C=C[C@]4(C)[C@H]3CC[C@@]21C ?
Pf growth 48h: 12µM*; Pf growth 96h: 4.7µM*; SARS PLP yeast: 1%; RE007 growth inh: -2%; NS1 function inh: -3%

What do the screens show for `Cc1cc(C(F)F)n2nc(C(=O)Nc3sc4c(c3C(N)=O)CCC4)nc2n1`?
Pf growth 48h: inconclusive; Pf growth 96h: 4.1µM*; SARS PLP yeast: inconclusive; RE007 growth inh: 11%; NS1 function inh: 7%

What do the screens show for `CCOC(=O)C1CCCN(C2CC(=O)N(c3cccc(C)c3)C2=O)C1` (stereo not given)?
Pf growth 48h: 7%; Pf growth 96h: -37%; SARS PLP yeast: -18%; RE007 growth inh: 25µM*; NS1 function inh: -53%

Results for Cc1cc(C)cc(NS(=O)(=O)c2cccs2)c1 ?
Pf growth 48h: 25%; Pf growth 96h: -16%; SARS PLP yeast: -4%; RE007 growth inh: 14%; NS1 function inh: -11%

What do the screens show for `CCN(CC)CCn1c(=N)n(CC(=O)c2ccc(C)cc2)c2ccccc21`?
Pf growth 48h: 4.7µM*; Pf growth 96h: 20%; SARS PLP yeast: 1%; RE007 growth inh: -4%; NS1 function inh: 10%

What do the screens show for `CCOc1ccccc1NS(=O)(=O)c1cn(C)c(=O)n(C)c1=O`?
Pf growth 48h: 14%; Pf growth 96h: 42%; SARS PLP yeast: 1%; RE007 growth inh: 6%; NS1 function inh: 3%

What do the screens show for `CCc1ccc(CN(C)C(=O)CCc2nnc(CCc3ccccc3OC)o2)nc1`?
Pf growth 48h: -10%; Pf growth 96h: 1%; SARS PLP yeast: 0%; RE007 growth inh: -21%; NS1 function inh: -2%

What do the screens show for `COc1cccc(-c2cc(C(=O)Nc3ccn(Cc4ccc(C)cc4)n3)no2)c1`?
Pf growth 48h: inconclusive; Pf growth 96h: 27%; SARS PLP yeast: 2%; RE007 growth inh: 9%

What do the screens show for `NCCNc1ccc([N+](=O)[O-])c(Sc2nc3ccccc3[nH]2)c1`?
Pf growth 48h: inconclusive; Pf growth 96h: 13µM*; SARS PLP yeast: 2%; RE007 growth inh: -17%; NS1 function inh: 28%

Screening data as filed in PubChem.
